According to PubChem BioAssay (EPA / NIEHS):
Results filed as inconclusive are left out. The source made the active and inactive calls. Rule for the calls, unless noted: active = hit-call score of the fitted dose curve at least 0.9, where 1 is the maximum; inconclusive = response in the unintended direction; inactive = score below 0.9.

How the values were obtained:
[1] = molecular target: human Vitamin D Receptor (VDR), VDR (gene 7421) (UniProt P11473); experiment: ATG_VDR_TRANS: Attagene TRANS-FACTORIAL HepG2 Assay for human Vitamin D Receptor (VDR) (AID 2283022)
Procedure, shortened: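 Multiplexed TRANS reporter in HepG2; 24 h treatment; reporter mRNA by RT-PCR plus capillary electrophoresis; upregulation scored relative to DMSO.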

[2] = BSK_3C_SRB: Viability Assessment in the BioMAP Diversity Plus: 3C Assay (AID 2283023; active = hit-call score of the fitted dose curve at least 0.9, where 1 is the maximum; inactive = score below 0.9;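 note: cells read 24 h after compound dosing; fitted both ways against DMSO so a hit may be signal rise or drop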); settings: primary human endothelial cells (HUVEC)
Procedure, shortened: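 Overt cytotoxicity is gauged in parallel confluent HUVEC cultures by SRB total-protein staining at the time of biomarker measurement, 24 h after dosing. Gain or loss of signal is fitted versus DMSO.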

[3] = read-out: Matrix Metallopeptidase 1 (MMP1), MMP1 (gene 4312); experiment: BSK_BE3C_MMP1: BioMAP Diversity Plus: BE3C Assay for Matrix Metallopeptidase 1 (MMP1) Biomarker Activity (AID 2283024; active = hit-call score of the fitted dose curve at least 0.9, where 1 is the maximum; inactive = score below 0.9); settings: primary human bronchial epithelial cells; actives raise or lower the signal
Procedure, shortened: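 Dose cells, wait 24 h, run MMP1 ELISA; cells are human bronchial epithelial primaries. Both increases and decreases relative to DMSO counted.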

[4] = BSK_3C_Vis: BioMAP Diversity Plus: 3C Assay for Morphology Visualization (AID 2283025; active = hit-call score of the fitted dose curve at least 0.9, where 1 is the maximum; inactive = score below 0.9;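 note: fitted both ways so gain or loss versus DMSO counts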;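 for AC50: light microscopy image of cell morphology used as background control; cells imaged 24 h after dosing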); settings: primary human endothelial cells (HUVEC)
Procedure, shortened: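 Endothelial cells from human umbilical vein were treated with test chemicals for 24 h and inspected by light microscopy for changes in cell conformation.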

[5] = BSK_4H_SRB: Viability Assessment in the BioMAP Diversity Plus: 4H Assay (AID 2283027; active = hit-call score of the fitted dose curve at least 0.9, where 1 is the maximum; inactive = score below 0.9;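 note: cells exposed to compound for 24 h before staining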;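 for AC50: curves fitted both ways versus DMSO so AC50 may be loss or gain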); settings: primary human endothelial cells (HUVEC)
Procedure, shortened: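 Absorbance at 560 nm of SRB-stained total protein served as the viability read-out in confluent primary human umbilical vein endothelium 24 h after chemical treatment. Curves were fitted bidirectionally against DMSO as negative control.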

[6] = read-out: Thrombomodulin, THBD (gene 7056); experiment: BSK_3C_Thrombomodulin: BioMAP Diversity Plus: 3C Assay for Thrombomodulin Biomarker Activity (AID 2283029; active = hit-call score of the fitted dose curve at least 0.9, where 1 is the maximum; inactive = score below 0.9); settings: primary human endothelial cells (HUVEC); actives raise or lower the signal
Procedure, shortened: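 Thrombomodulin ELISA, human primary HUVEC, 24 h post-dose; data fitted in both directions relative to DMSO.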

[7] = read-out: Urokinase-type plasminogen activator receptor (uPAR), PLAUR (gene 5329); experiment: BSK_4H_uPAR: BioMAP Diversity Plus: 4H Assay for Urokinase-type plasminogen activator receptor (uPAR) Biomarker Activity (AID 2283030; active = hit-call score of the fitted dose curve at least 0.9, where 1 is the maximum; inactive = score below 0.9); settings: primary human endothelial cells (HUVEC); actives raise or lower the signal
Procedure, shortened: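 Endpoint derived via bidirectional curve fitting against DMSO baseline; readout was ELISA detection of uPAR on umbilical vein endothelial cells at 24 h post-treatment, with SRB-stained parallel cultures assessing cytotoxicity.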

[8] = read-out: Vascular endothelial growth factor receptor 2 (Homo sapiens) (UniProt P35968); experiment: BSK_4H_VEGFRII: BioMAP Diversity Plus: 4H Assay for Vascular endothelial growth factor receptor 2 (VEGFR2) Biomarker Activity (AID 2283031; active = hit-call score of the fitted dose curve at least 0.9, where 1 is the maximum; inactive = score below 0.9;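 for AC50: cell-surface VEGFR2 protein level quantified by ELISA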); settings: primary human endothelial cells (HUVEC); actives raise or lower the signal
Procedure, shortened: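 In this multiplexed HUVEC system, biomarker ELISA was performed after 24 h chemical exposure. Parallel SRB staining (TCA fixation, 560 nm) tracked cytotoxicity; DMSO served as baseline.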

[9] = read-out: Human Leukocyte Antigen - DR isotype (HLADR), HLA-DRA (gene 3122); experiment: BSK_BE3C_HLADR: BioMAP Diversity Plus: BE3C Assay for Human Leukocyte Antigen - DR isotype (HLADR) Biomarker Activity (AID 2283032; active = hit-call score of the fitted dose curve at least 0.9, where 1 is the maximum; inactive = score below 0.9); settings: primary human bronchial epithelial cells; actives raise or lower the signal
Procedure, shortened: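 Signal came from an ELISA for HLA-DR in human bronchial epithelial primary cells harvested 24 h after treatment; gain- and loss-of-signal fitting used DMSO controls as reference.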

[10] = read-out: Vascular cell adhesion molecule 1 (VCAM1), VCAM1 (gene 7412); experiment: BSK_4H_VCAM1: BioMAP Diversity Plus: 4H Assay for Vascular cell adhesion molecule 1 (VCAM1) Biomarker Activity (AID 2283033; active = hit-call score of the fitted dose curve at least 0.9, where 1 is the maximum; inactive = score below 0.9;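 for outcome: cell-surface VCAM-1 protein measured by ELISA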); settings: primary human endothelial cells (HUVEC); actives raise or lower the signal
Procedure, shortened: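 Endpoint derived from bidirectional fitting against DMSO controls of VCAM-1 ELISA signal in umbilical vein endothelial cells sampled at 24 h following treatment.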

[11] = read-out: Interferon-gamma inducible Protein 10 (IP10), CXCL10 (gene 3627); experiment: BSK_BE3C_IP10: BioMAP Diversity Plus: BE3C Assay for Interferon-gamma inducible Protein 10 (IP10) Biomarker Activity (AID 2283034; active = hit-call score of the fitted dose curve at least 0.9, where 1 is the maximum; inactive = score below 0.9); settings: primary human bronchial epithelial cells; actives raise or lower the signal
Procedure, shortened: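 Using primary human bronchial epithelial cultures, the assay captures IP-10 by ELISA one day (24 h) after exposure. Parallel SRB staining of total protein flags overt cytotoxicity. Fits run bidirectionally relative to DMSO.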

[12] = read-out: Monokine induced gamma interferon (MIG), CXCL9 (gene 4283); experiment: BSK_BE3C_MIG: BioMAP Diversity Plus: BE3C Assay for Monokine induced gamma interferon (MIG) Biomarker Activity (AID 2283035; active = hit-call score of the fitted dose curve at least 0.9, where 1 is the maximum; inactive = score below 0.9;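 note: MIG protein measured by ELISA in BE3C cultures after 24 h of dosing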); settings: primary human bronchial epithelial cells; actives raise or lower the signal
Procedure, shortened: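 MIG level was determined by ELISA after 24 h chemical treatment of primary human bronchial epithelial cells. Values were fitted bidirectionally with DMSO as the negative control and activity baseline.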

[13] = read-out: Transforming growth factor beta 1 (TGFb1), TGFB1 (gene 7040); experiment: BSK_BE3C_TGFb1: BioMAP Diversity Plus: BE3C Assay for Transforming growth factor beta 1 (TGFb1) Biomarker Activity (AID 2283036; active = hit-call score of the fitted dose curve at least 0.9, where 1 is the maximum; inactive = score below 0.9;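 note: TGF-b1 protein level measured by ELISA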); settings: primary human bronchial epithelial cells; actives raise or lower the signal
Procedure, shortened: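 In this human primary bronchial epithelial system, an ELISA quantified TGF-b1 one day after dosing. Endpoint changes in either direction were fitted relative to DMSO.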

[14] = read-out: Plasminogen activator inhibitor-1 (PAI1), SERPINE1 (gene 5054); experiment: BSK_BE3C_PAI1: BioMAP Diversity Plus: BE3C Assay for Plasminogen activator inhibitor-1 (PAI1) Biomarker Activity (AID 2283037; active = hit-call score of the fitted dose curve at least 0.9, where 1 is the maximum; inactive = score below 0.9); settings: primary human bronchial epithelial cells; actives raise or lower the signal
Procedure, shortened: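 PAI-1 biomarker levels in treated human bronchial epithelial cells are determined by ELISA at 24 h. Both increases and decreases relative to DMSO are fitted.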

[15] = read-out: urokinase plasminogen activator (uPA), PLAU (gene 5328); experiment: BSK_BE3C_uPA: BioMAP Diversity Plus: BE3C Assay for urokinase plasminogen activator (uPA) Biomarker Activity (AID 2283038; active = hit-call score of the fitted dose curve at least 0.9, where 1 is the maximum; inactive = score below 0.9;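 note: uPA protein level quantified by ELISA in cell cultures; uPA read one day after compound addition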); settings: primary human bronchial epithelial cells; actives raise or lower the signal
Procedure, shortened: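 Using confluent primary human lung bronchial epithelial cultures, we dosed chemicals, waited 24 h, then ran a uPA ELISA, fitting bidirectionally against DMSO.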

[16] = read-out: Urokinase-type plasminogen activator receptor (uPAR), PLAUR (gene 5329); experiment: BSK_BE3C_uPAR: BioMAP Diversity Plus: BE3C Assay for Urokinase-type plasminogen activator receptor (uPAR) Biomarker Activity (AID 2283039; active = hit-call score of the fitted dose curve at least 0.9, where 1 is the maximum; inactive = score below 0.9;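 note: uPAR protein level measured by ELISA on the cells; cells exposed to compound for one day before measurement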); settings: primary human bronchial epithelial cells; actives raise or lower the signal
Procedure, shortened: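 A uPAR ELISA serves as the readout, taken 24 h after treating primary human bronchial epithelial cells. Responses in either direction are fitted against DMSO, which defines baseline activity.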

[17] = read-out: Interleukin-6 (IL6), IL6 (gene 3569); experiment: BSK_CASM3C_IL6: BioMAP Diversity Plus: CASM3C Assay for Interleukin-6 (IL6) Biomarker Activity for (AID 2283040; active = hit-call score of the fitted dose curve at least 0.9, where 1 is the maximum; inactive = score below 0.9); settings: primary human coronary artery smooth muscle cells; actives raise or lower the signal
[18] = read-out: Tissue plasminogen activator (tPA), PLAT (gene 5327); experiment: BSK_BE3C_tPA: BioMAP Diversity Plus: BE3C Assay for Tissue plasminogen activator (tPA) Biomarker Activity (AID 2283041; active = hit-call score of the fitted dose curve at least 0.9, where 1 is the maximum; inactive = score below 0.9;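 note: tPA level quantified by ELISA one day after compound addition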); settings: primary human bronchial epithelial cells; actives raise or lower the signal
Procedure, shortened: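 Bidirectional curve fitting relative to DMSO defined activity, with tPA detected by ELISA in chemically treated human bronchial epithelial primary cells at 24 hours.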

[19] = read-out: Interleukin-8 (IL8), CXCL8 (gene 3576); experiment: BSK_CASM3C_IL8: BioMAP Diversity Plus: CASM3C Assay for Interleukin-8 (IL8) Biomarker Activity (AID 2283042; active = hit-call score of the fitted dose curve at least 0.9, where 1 is the maximum; inactive = score below 0.9;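 note: IL-8 protein level quantified by ELISA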); settings: primary human coronary artery smooth muscle cells; actives raise or lower the signal
[20] = read-out: Human Leukocyte Antigen - DR isotype (HLADR), HLA-DRA (gene 3122); experiment: BSK_CASM3C_HLADR: BioMAP Diversity Plus: CASM3C Assay for Human Leukocyte Antigen - DR isotype (HLADR) Biomarker Activity (AID 2283043; active = hit-call score of the fitted dose curve at least 0.9, where 1 is the maximum; inactive = score below 0.9;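 note: cell-surface HLA-DR protein level quantified by ELISA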); settings: primary human coronary artery smooth muscle cells; actives raise or lower the signal

Sequence of human Vitamin D Receptor (VDR), VDR (gene 7421) (P11473 whole entry, looked up): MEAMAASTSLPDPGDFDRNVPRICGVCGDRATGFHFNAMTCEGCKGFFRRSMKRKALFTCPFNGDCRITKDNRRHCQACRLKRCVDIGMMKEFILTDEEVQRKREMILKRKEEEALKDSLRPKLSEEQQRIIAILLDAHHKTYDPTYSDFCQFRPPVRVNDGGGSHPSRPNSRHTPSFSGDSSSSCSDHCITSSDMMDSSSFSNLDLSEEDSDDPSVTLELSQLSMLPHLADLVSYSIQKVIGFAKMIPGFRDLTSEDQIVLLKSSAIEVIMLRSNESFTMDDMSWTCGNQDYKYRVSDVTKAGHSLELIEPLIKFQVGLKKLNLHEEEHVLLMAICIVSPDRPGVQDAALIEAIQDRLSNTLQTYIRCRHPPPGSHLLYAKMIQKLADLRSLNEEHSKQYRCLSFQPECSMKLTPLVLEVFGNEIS

C=C(C)C(=O)OCCO
outcome [1]: inactive

CC1=Nc2ccc3ccccc3c2C1(C)C
outcome [1]: inactive

Cc1cccc(N(C)C(=S)Oc2ccc3ccccc3c2)c1
outcome [1]: inactive

CC(=O)[C@H]1[C@H](C#N)C[C@H]2[C@@H]3CC=C4C[C@@H](O)CC[C@]4(C)[C@H]3CC[C@@]21C
outcome [1]: inactive

ON(Cc1ccccc1)Cc1ccccc1
outcome [1]: inactive

O=C(Oc1ccccc1)c1ccc2ccccc2c1O
outcome [1]: inactive

Cc1ccc(C2OC[C@@H]3OC(c4ccc(C)cc4)O[C@H]([C@H](O)CO)[C@@H]3O2)cc1 (some centres not stated)
outcome [1]: inactive

CC1(C)O[C@@H]2C[C@H]3[C@@H]4C[C@H](F)C5=CC(=O)CC[C@]5(C)[C@H]4[C@@H](O)C[C@]3(C)[C@]2(C(=O)CO)O1
outcome [1]: inactive

O=C1Nc2ccccc2C1(c1ccc(O)cc1)c1ccc(O)cc1
outcome [1]: inactive

CC(C)(C)C(=O)C=Cc1ccc(Cl)cc1
outcome [1]: inactive

NC(CO)(CO)CO
outcome [1]: inactive

CCN(Cc1cccc(S(=O)(=O)O)c1)c1ccc(C(=C2C=CC(=[N+](CC)Cc3cccc(S(=O)(=O)[O-])c3)C=C2)c2ccccc2)cc1
outcome [1]: inactive

CCCCCCCCCCOS(=O)(=O)O
outcome [1]: inactive

CCOC(=O)[C@H](C)O
outcome [1]: inactive

C(=CC=Nc1ccccc1)C=CNc1ccccc1
outcome [1]: inactive

CCCCCCCCCCOC(C)=O
outcome [1]: inactive

O=S(=O)(Oc1ccc(Cl)cc1Cl)c1ccccc1
outcome [1]: inactive

C[Si](C)(CCCN)O[Si](C)(C)CCCN
outcome [1]: inactive

CCN(CC#N)c1cccc(C)c1
outcome [1]: inactive

O=c1cc(-c2ccccc2)oc2ccccc12
outcome [1]: inactive

C=CCCCCCCCCC(=O)OCCCC
outcome [1]: inactive

c1ccc(CNCc2ccccc2)cc1
outcome [1]: inactive

Cc1cc(C)c(C)c(C)c1
outcome [1]: inactive

CCCOCCOCCOCCO
outcome [1]: inactive

O=C(c1ccccc1)c1ccc(O)c(O)c1O
outcome [1]: inactive

CC(C)COC(=O)C=Cc1ccccc1
outcome [1]: inactive

CCCOC(=O)CCCCC(=O)OCCC
outcome [1]: inactive

O=C(O)CCCCCCCCCC(=O)O
outcome [1]: inactive

Nc1nc2ccccc2[nH]1
outcome [1]: inactive

O=C1CCCC1
outcome [1]: inactive

CC(=O)C=CC1C(C)=CCC(C)C1(C)C (configuration not stated)
outcome [1]: inactive

CCCCCCCOC(=O)CCC
outcome [1]: inactive

CCCC(C)CCC(C)=O (configuration not stated)
outcome [1]: inactive

CC1(C)O[C@@H]2C[C@H]3[C@@H]4C[C@H](F)C5=CC(=O)C=C[C@]5(C)[C@@]4(F)[C@@H](O)C[C@]3(C)[C@]2(C(=O)CO)O1
outcome [1]: inactive

O=C(C(Cl)Cl)N1CCOC12CCCCC2
outcome [1]: inactive

FC(F)=C(F)OC(F)(F)C(F)(F)C(F)(F)F
outcome [1]: inactive

CCCCCCCCO[C@@H]1O[C@H](CO)[C@@H](O)[C@H](O)[C@H]1O
outcome [1]: inactive

O=c1n(CCO)c(=O)n(CCO)c(=O)n1CCO
outcome [1]: inactive

COC(=O)c1c(C)cc(O)c(C)c1O
outcome [1]: inactive

CCCCCCCCc1ccc(Nc2ccc(CCCCCCCC)cc2)cc1
outcome [1]: inactive | outcome [2]: inactive | outcome [3]: inactive | outcome [4]: inactive | outcome [5]: inactive | outcome [6]: inactive | outcome [7]: inactive | outcome [8]: inactive | outcome [9]: inactive | outcome [10]: inactive | outcome [11]: inactive | outcome [12]: inactive | outcome [13]: inactive | outcome [14]: inactive | outcome [15]: inactive | outcome [16]: inactive | outcome [17]: inactive | outcome [18]: inactive | outcome [19]: inactive | outcome [20]: inactive

CC/C=C\C/C=C\C/C=C\CCCCCCCC(=O)O
outcome [1]: inactive

CC(=O)OC(C)C
outcome [1]: inactive

CC(C)c1ccc(C=O)cc1
outcome [1]: inactive

O=Cc1ccc(CO)o1
outcome [1]: inactive

CC(C)=CCC/C(C)=C\C#N
outcome [1]: inactive

CCCCC(CC)CCC(CC(C)C)OS(=O)(=O)O (configuration not stated)
outcome [1]: inactive

OCCc1ccncc1
outcome [1]: inactive

CCCCCCCCCCCCCCCC[n+]1ccccc1
AC50 [1]: 26.8 µM (active)

O=C1OC(=O)c2cc(Oc3ccc4c(c3)C(=O)OC4=O)ccc21
outcome [1]: inactive

CCCCCCCC/C=C\CCCCCCCC(=O)OCCO
outcome [1]: inactive

CCCCC/C=C\CCC=O
outcome [1]: inactive

OC1OCCOC1O (configuration not stated)
outcome [1]: inactive

CCOC(F)(F)C(F)(F)C(F)(F)C(F)(F)F
outcome [1]: inactive

CN(C)CCCN(C)C
outcome [1]: inactive

NC(=O)NNC(N)=O
outcome [1]: inactive

CC=C1CC2C=CC1C2 (configuration not stated)
outcome [1]: inactive

CCCCC(CC)COC(=O)c1ccccc1O (configuration not stated)
outcome [1]: inactive | AC50 [2]: 15.7 µM (active) | outcome [3]: inactive | AC50 [4]: 19.9 µM (active) | AC50 [5]: 18.2 µM (active) | outcome [6]: inactive | outcome [7]: inactive | AC50 [8]: 18.8 µM (active) | outcome [9]: inactive | AC50 [10]: 14.9 µM (active) | outcome [11]: inactive | outcome [12]: inactive | outcome [13]: inactive | outcome [14]: inactive | outcome [15]: inactive | outcome [16]: inactive | outcome [17]: inactive | outcome [18]: inactive | outcome [19]: inactive | outcome [20]: inactive

c1cc(N(CC2CO2)CC2CO2)ccc1OCC1CO1 (configuration not stated)
outcome [1]: inactive

C=C(C)C(=O)OCCOc1ccccc1
outcome [1]: inactive
